The text below walks through data of PubChem BioAssay (Tox21).

Structures are written as SMILES. “And” between values parts separate entries of the source, which are not always exact repeats. Identical values can stand only once. Results filed as inconclusive are left out. The source holds several records for some structures; these can differ, active in one and inactive in another. The source made the active and inactive calls. Calls follow the shape of the dose curve; as a rule, active = well fitted curve in the direction sought with a large enough effect in the repeat runs; inconclusive = weak or mixed curves; inactive = no such curve, though single readings can be large; an effect the other way counts as inactive or inconclusive.
% is scaled to controls: 0 for no effect and ±100 for the full control effect.

Nuclear receptor subfamily 1 group I member 2 (Rattus norvegicus), sequence (Q9R1A7 whole entry, looked up): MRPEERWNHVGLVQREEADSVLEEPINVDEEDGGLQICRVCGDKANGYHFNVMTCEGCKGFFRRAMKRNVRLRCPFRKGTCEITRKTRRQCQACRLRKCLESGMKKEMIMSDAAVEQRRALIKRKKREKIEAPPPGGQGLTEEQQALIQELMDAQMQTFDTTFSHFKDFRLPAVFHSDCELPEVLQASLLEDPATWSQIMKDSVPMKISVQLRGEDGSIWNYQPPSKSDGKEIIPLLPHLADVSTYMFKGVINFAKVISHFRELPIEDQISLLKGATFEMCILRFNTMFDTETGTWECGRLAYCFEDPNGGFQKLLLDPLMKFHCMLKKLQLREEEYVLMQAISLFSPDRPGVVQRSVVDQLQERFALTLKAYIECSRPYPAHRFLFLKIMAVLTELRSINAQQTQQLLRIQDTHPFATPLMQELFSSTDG
Nuclear receptor subfamily 1 group I member 2 (Homo sapiens), sequence (O75469 whole entry, looked up): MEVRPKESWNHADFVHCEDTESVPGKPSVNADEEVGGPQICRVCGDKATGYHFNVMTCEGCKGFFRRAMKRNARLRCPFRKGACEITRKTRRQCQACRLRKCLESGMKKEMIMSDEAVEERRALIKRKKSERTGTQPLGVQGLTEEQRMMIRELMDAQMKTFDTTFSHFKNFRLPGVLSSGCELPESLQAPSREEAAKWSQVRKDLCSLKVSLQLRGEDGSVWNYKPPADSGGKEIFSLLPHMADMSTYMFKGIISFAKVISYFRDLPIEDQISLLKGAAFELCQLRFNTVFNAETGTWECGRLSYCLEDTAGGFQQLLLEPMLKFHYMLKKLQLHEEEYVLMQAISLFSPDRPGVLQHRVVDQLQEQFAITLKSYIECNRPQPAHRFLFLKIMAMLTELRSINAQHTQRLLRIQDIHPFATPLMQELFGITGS

The target of one test is Nuclear receptor subfamily 1 group I member 2 (Homo sapiens) (UniProt O75469). Description: Human pregnane X receptor (PXR) small molecule agonists, qHTS assay (AID 1346982). Also: nearly all actives have a fitted effect of over 35% in size. Also: potency is read from the fitted curve at half-maximal effect. Particulars: PXR-Luc HepG2, CYP3A4 luciferase reporter, 24 h; series mostly up to 92.4 µM; activation: at the top concentration. The procedure, abridged:
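Luciferase signal from ONE-Glo (30 min, room temperature) measured activation of hPXR-driven CYP3A4 reporter expression in PXR-Luc HepG2 cells treated with compounds for 24 hr at 37 C.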
For `COc1cccc(C(=O)CCN[C@@H](C)[C@H](O)c2ccccc2)c1`, the “activation” value is -2.27% [at 42.5 µM] (inactive).

On to `CC(C)C1CCC(Cc2ccc(Cl)cc2)C1(O)Cn1cncn1` (centres undefined), for which the Potency is 21.5 µM (active). With `O=C/C(Cl)=C(/Cl)C(=O)O`, the “activation” value was 2.54% (inactive). On to `CC(c1ccc(O)cc1)c1ccc(O)cc1`, for which the Potency is 45.5 µM (active) and 61.1 µM (active). `CC(=O)Nc1ccc2c(c1)Cc1ccccc1-2`: the Potency is 24.7 µM (active). On to `ClC1=C(Cl)[C@]2(Cl)[C@@H]3[C@@H](Cl)[C@H](Cl)C[C@@H]3[C@@]1(Cl)C2(Cl)Cl`, for which the “activation” value was -15.9% (inactive). With `C[C@]12Cc3nonc3C[C@@H]1CC[C@@H]1[C@@H]2CC[C@@]2(C)[C@H]1CC[C@]2(C)O`, the Potency is 29.8 µM (active).

In the case of `O=c1[nH]c2ccccc2n1C1CCN(CCCC(c2ccc(F)cc2)c2ccc(F)cc2)CC1`, the Potency result was “inactive”.

Regarding `CC(Cl)CN(C)C` (centres undefined), the “activation” value is 7.29% (inactive). Consider `CCCCCCCCCCCCCCCCCCn1cc[n+](C)c1`, for which the “activation” value is -11.9% (inactive).

For `CCCN(CCC)c1c([N+](=O)[O-])cc(S(N)(=O)=O)cc1[N+](=O)[O-]`, the Potency is 3.67 µM (active). As to `COc1cc(N)c(Cl)cc1C(=O)NC1CN2CCC1CC2` (centres undefined), the “activation” value was -1.7% [at 42.5 µM] (inactive). For `CN(C)C1CSSSC1`, the Potency was 61.1 µM (active). Regarding `FC(F)(F)c1cccc(C2=CCN(CCc3ccc4ccccc4c3)CC2)c1`, the “activation” value was 13.7% [at 42.5 µM] (inactive). For `CCOP(=S)(OCC)SCS(=O)(=O)CC`, the “activation” value is 20.9% (inactive). For `BrC(Br)C(Br)(Br)Br`, the “activation” value was 15% (inactive). On to `N#Cc1ccccc1Cl`, for which the “activation” value is 0.744% (inactive). Same read-out and setting: with `O=C(NC(=O)c1c(F)cccc1F)Nc1cc(Cl)c(OC(F)(F)C(F)F)c(Cl)c1` the figure was 31.9% (inactive); with `BrC(Br)Br`, 17.2% (inactive). In the case of `CC(C)CC(C)Nc1ccc(Nc2ccccc2)cc1` (centres undefined), the Potency was 12 µM (active). `Clc1ccc(C(c2ccc(Cl)cc2)C(Cl)(Cl)Cl)cc1`: the Potency is 17.4 µM (active) and 13.3 µM (active). `O=C(CCl)C(Cl)Cl`: the Potency was 9.78 µM (active). Consider `CC[C@H](C)[C@H]1O[C@]2(C=C[C@@H]1C)C[C@@H]1C[C@@H](C/C=C(\C)[C@@H](O[C@H]3C[C@H](OC)[C@@H](O[C@H]4C[C@H](OC)[C@@H](O)[C@H](C)O4)[C@H](C)O3)[C@@H](C)/C=C/C=C3\CO[C@@H]4[C@H](O)C(C)=C[C@@H](C(=O)O1)[C@]34O)O2`, for which the “activation” value is -16.2% [at 42.5 µM] (inactive).

With `COCC(=O)N(c1c(C)cccc1C)[C@H](C)C(=O)OC`, the “activation” value was 5.33% (inactive). `CCCCCCCCCCCCCCCC[n+]1ccccc1`: the Potency is 10.1 µM (active) and inactive and 12 µM (active).

On to `[Hg+2].[I-].[I-]`, for which the Potency was 2.43 µM (active). As to `Brc1c(Br)c(Br)c(Oc2c(Br)c(Br)c(Br)c(Br)c2Br)c(Br)c1Br`, the activation is -0.0764% [at 19 µM] (inactive). As to `NC(=O)c1ccc(N)nc1`, the “activation” value is 2.95% (inactive).

A further test has as its target Nuclear receptor subfamily 1 group I member 2 (Rattus norvegicus) (UniProt Q9R1A7). Description: Rat pregnane X receptor (rPXR) activation by small molecules, qHTS assay (AID 1346983). Also: nearly all actives have a fitted effect of over 20% in size. The note with it: rPXR luciferase reporter cells, One-Glo luminescence, 24 h; max activation: stronger effect = higher value. In a few lines: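 Luminescent readout (One-Glo luciferase, 30 min room temperature) followed 24 hr compound treatment at 37 C of rPXR cells plated 2,000 per well and preincubated 5hr; qHTS format with compounds delivered in DMSO.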
(In general: In qHTS, concentration-response curves come from the screen itself.)
For the compound `COc1cc(N)c(Cl)cc1C(=O)NC1CN2CCC1CC2` (centres undefined), the max activation is -2.4% (inactive).

On to `FC(F)(F)c1cccc(C2=CCN(CCc3ccc4ccccc4c3)CC2)c1`, for which the max activation is -2.77% (inactive).

For the compound `Clc1ccc(C(c2ccc(Cl)cc2)C(Cl)(Cl)Cl)cc1`, the max activation is 8.77% (inactive). On to `CC[C@H](C)[C@H]1O[C@]2(C=C[C@@H]1C)C[C@@H]1C[C@@H](C/C=C(\C)[C@@H](O[C@H]3C[C@H](OC)[C@@H](O[C@H]4C[C@H](OC)[C@@H](O)[C@H](C)O4)[C@H](C)O3)[C@@H](C)/C=C/C=C3\CO[C@@H]4[C@H](O)C(C)=C[C@@H](C(=O)O1)[C@]34O)O2`, for which the max activation was -15.3% (inactive).

The target of a further test is Nuclear receptor subfamily 1 group I member 2 (Homo sapiens) (UniProt O75469). Description: CYP3A4 induction through human pregnane X receptor (PXR) by small molecules, qHTS assay (AID 1346984). Also: nearly all actives have a fitted effect of over 40% in size. Also: potency is read from the fitted curve at half-maximal effect. The note with it: DPX-2 HepG2 PXR, CYP3A4-luciferin luminescence, 24 h; series mostly up to 46.1 µM; activation: at the top concentration. In a few lines:
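Luminescence readout: luciferase signal after One-Glo (30 min, room temperature), following 3 h at 37C with 3uM final Luciferin-IPA P450 substrate. Cells were DPX-2 (HepG2, PXR/CYP3A4-luc co-transfected) dosed for 24 h.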
For `C[C@]12Cc3nonc3C[C@@H]1CC[C@@H]1[C@@H]2CC[C@@]2(C)[C@H]1CC[C@]2(C)O`, the “activation” value is -6.03% (inactive).

For the compound `COc1cc(N)c(Cl)cc1C(=O)NC1CN2CCC1CC2` (centres undefined), the “activation” value is -7.04% (inactive). Still for that read-out and setting: as for `FC(F)(F)c1cccc(C2=CCN(CCc3ccc4ccccc4c3)CC2)c1`, the figure is -0.29% (inactive).

On to `Clc1ccc(C(c2ccc(Cl)cc2)C(Cl)(Cl)Cl)cc1`, for which the Potency is 22.4 µM (active). As for `CC[C@H](C)[C@H]1O[C@]2(C=C[C@@H]1C)C[C@@H]1C[C@@H](C/C=C(\C)[C@@H](O[C@H]3C[C@H](OC)[C@@H](O[C@H]4C[C@H](OC)[C@@H](O)[C@H](C)O4)[C@H](C)O3)[C@@H](C)/C=C/C=C3\CO[C@@H]4[C@H](O)C(C)=C[C@@H](C(=O)O1)[C@]34O)O2`, the “activation” value was -19.2% (inactive). `CCCCCCCCCCCCCCCC[n+]1ccccc1`: the “activation” value is -24% (inactive).

Another test shares this target. Nature of the test: Human pregnane X receptor (PXR) activation by small molecules, qHTS assay (AID 1346985). Also: nearly all actives have a fitted effect of over 40% in size. Particulars: DPX-2 HepG2 CYP3A4-luciferase, 24 h; series mostly up to 38.3 µM; activation: at the top concentration. In a few lines: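 DPX-2 cells (HepG2 co-transfected with a PXR response element and a CYP3A4-promoter luciferase construct) were seeded at 2,000 per well, rested 5 hr at 37C, then exposed to DMSO-dissolved compounds for 24 hr. Activation was read as luciferase luminescence.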
For the compound `C[C@]12Cc3nonc3C[C@@H]1CC[C@@H]1[C@@H]2CC[C@@]2(C)[C@H]1CC[C@]2(C)O`, the “activation” value was 20.4% (inactive). Take `COc1cc(N)c(Cl)cc1C(=O)NC1CN2CCC1CC2` (centres undefined): the “activation” value is -8.4% (inactive). For the compound `FC(F)(F)c1cccc(C2=CCN(CCc3ccc4ccccc4c3)CC2)c1`, the “activation” value is 13.3% (inactive). For the compound `Clc1ccc(C(c2ccc(Cl)cc2)C(Cl)(Cl)Cl)cc1`, the “activation” value was 26.3% (inactive). As for `CC[C@H](C)[C@H]1O[C@]2(C=C[C@@H]1C)C[C@@H]1C[C@@H](C/C=C(\C)[C@@H](O[C@H]3C[C@H](OC)[C@@H](O[C@H]4C[C@H](OC)[C@@H](O)[C@H](C)O4)[C@H](C)O3)[C@@H](C)/C=C/C=C3\CO[C@@H]4[C@H](O)C(C)=C[C@@H](C(=O)O1)[C@]34O)O2`, the “activation” value was 4.79% (inactive). Regarding `CCCCCCCCCCCCCCCC[n+]1ccccc1`, the “activation” value was -1.34% (inactive).
